From ChEMBL document CHEMBL1961873, “Compounds: GSK PKIS; Assays: Nanosyn kinase panel” (2012)

Legend:
[1] = target: Calcium/calmodulin-dependent protein kinase type II subunit alpha (Homo sapiens) (UniProt Q9UQM7); conditions: at 1 µM;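 note: reported value is a mean percent inhibition of CAMK2A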
[2] = target: Calcium/calmodulin-dependent protein kinase type II subunit delta (Homo sapiens) (UniProt Q13557); conditions: at 0.1 µM
[3] = target: Calcium/calmodulin-dependent protein kinase type II subunit delta (Homo sapiens) (UniProt Q13557); conditions: at 1 µM
[4] = target: T1, Calcium/calmodulin-dependent protein kinase type IV (Homo sapiens) (UniProt Q16566); conditions: at 0.1 µM
T1 sequence (whole entry): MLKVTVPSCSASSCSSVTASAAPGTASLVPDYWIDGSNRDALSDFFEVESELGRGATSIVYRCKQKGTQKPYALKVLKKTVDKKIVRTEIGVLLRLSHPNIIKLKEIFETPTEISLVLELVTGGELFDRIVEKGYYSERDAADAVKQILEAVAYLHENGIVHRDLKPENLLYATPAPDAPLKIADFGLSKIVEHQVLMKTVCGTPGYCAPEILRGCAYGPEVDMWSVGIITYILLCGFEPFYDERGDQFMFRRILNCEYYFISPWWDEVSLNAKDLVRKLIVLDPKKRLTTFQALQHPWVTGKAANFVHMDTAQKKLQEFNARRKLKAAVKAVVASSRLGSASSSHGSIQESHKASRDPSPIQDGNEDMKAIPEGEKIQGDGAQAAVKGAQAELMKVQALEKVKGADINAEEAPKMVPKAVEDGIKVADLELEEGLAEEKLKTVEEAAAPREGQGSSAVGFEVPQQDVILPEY

[5] = target: T1, Calcium/calmodulin-dependent protein kinase type IV (Homo sapiens); conditions: at 1 µM
[6] = target: T2, Serine/threonine-protein kinase Chk1 (Homo sapiens) (UniProt O14757); conditions: at 0.1 µM
T2 sequence (whole entry): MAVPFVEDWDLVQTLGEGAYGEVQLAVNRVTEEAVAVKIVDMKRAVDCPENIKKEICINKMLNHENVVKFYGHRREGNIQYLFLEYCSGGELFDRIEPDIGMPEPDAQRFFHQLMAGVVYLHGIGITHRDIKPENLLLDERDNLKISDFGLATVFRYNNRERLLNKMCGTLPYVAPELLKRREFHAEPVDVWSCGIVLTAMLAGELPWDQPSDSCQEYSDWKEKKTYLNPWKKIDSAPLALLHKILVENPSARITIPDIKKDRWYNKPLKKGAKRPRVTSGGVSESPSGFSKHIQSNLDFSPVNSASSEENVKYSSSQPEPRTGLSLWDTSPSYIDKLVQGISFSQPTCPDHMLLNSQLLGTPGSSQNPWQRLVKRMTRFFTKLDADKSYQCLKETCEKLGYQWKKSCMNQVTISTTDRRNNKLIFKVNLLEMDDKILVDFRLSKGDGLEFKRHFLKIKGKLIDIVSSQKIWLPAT

[7] = target: T2, Serine/threonine-protein kinase Chk1 (Homo sapiens); conditions: at 1 µM
[8] = target: Serine/threonine-protein kinase Chk2 (Homo sapiens) (UniProt O96017); conditions: at 0.1 µM
Serine/threonine-protein kinase Chk2 (Homo sapiens), sequence (O96017 whole entry): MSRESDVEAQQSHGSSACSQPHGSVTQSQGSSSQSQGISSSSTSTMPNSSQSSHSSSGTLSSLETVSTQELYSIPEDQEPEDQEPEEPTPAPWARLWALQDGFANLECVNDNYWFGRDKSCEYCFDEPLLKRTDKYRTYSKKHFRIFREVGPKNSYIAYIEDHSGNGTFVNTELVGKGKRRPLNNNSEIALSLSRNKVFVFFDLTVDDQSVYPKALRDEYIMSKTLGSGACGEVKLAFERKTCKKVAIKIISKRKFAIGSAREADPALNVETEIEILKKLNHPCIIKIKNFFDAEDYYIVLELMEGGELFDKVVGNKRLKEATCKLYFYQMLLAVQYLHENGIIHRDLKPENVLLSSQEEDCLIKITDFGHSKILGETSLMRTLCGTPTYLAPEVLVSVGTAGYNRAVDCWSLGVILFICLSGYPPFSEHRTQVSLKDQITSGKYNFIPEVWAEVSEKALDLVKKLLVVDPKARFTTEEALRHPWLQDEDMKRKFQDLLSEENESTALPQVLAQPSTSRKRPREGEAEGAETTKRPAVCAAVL

[9] = target: Serine/threonine-protein kinase Chk2 (Homo sapiens) (UniProt O96017); conditions: at 1 µM
[10] = target: Death-associated protein kinase 1 (Homo sapiens) (UniProt P53355); conditions: at 0.1 µM
Death-associated protein kinase 1 (Homo sapiens), sequence (P53355 whole entry, looked up): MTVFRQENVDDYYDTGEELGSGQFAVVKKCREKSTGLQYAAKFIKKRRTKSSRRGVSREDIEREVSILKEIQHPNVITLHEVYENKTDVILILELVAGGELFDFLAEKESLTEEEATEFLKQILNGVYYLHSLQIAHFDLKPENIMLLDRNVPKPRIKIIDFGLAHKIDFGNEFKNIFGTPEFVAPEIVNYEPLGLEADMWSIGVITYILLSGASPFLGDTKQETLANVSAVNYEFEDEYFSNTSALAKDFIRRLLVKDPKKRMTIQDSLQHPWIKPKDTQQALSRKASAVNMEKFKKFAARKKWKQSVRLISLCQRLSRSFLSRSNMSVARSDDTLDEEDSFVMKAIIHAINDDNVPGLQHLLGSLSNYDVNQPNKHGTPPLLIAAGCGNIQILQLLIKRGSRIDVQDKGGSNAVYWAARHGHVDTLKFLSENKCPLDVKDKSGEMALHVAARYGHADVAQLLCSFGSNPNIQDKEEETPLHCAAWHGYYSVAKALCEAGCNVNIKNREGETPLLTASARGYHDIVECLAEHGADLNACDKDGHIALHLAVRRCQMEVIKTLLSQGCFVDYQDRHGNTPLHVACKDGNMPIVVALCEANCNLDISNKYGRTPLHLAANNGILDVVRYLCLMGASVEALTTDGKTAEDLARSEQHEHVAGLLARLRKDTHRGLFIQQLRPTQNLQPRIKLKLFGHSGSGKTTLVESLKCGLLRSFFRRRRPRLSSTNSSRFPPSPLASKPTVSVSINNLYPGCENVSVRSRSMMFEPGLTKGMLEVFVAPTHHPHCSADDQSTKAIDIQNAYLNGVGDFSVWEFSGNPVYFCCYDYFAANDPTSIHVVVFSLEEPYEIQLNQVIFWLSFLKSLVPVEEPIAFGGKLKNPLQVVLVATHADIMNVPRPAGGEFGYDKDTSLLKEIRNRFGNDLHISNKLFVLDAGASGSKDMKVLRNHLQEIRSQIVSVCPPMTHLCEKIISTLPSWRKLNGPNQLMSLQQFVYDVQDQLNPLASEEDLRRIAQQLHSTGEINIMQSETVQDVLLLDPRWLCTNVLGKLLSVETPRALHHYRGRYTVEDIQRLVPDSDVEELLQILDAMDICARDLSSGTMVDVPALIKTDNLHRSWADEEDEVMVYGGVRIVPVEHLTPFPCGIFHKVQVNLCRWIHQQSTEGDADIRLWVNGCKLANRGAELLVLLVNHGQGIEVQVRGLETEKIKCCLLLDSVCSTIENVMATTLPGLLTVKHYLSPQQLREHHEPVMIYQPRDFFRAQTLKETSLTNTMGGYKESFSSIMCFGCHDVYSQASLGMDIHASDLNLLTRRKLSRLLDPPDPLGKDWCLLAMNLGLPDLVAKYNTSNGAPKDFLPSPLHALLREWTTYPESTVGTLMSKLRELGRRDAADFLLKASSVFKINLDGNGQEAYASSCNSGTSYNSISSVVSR

[11] = target: Death-associated protein kinase 1 (Homo sapiens) (UniProt P53355); conditions: at 1 µM
[12] = target: T3, Serine/threonine-protein kinase DCLK2 (Homo sapiens) (UniProt Q8N568); conditions: at 0.1 µM
T3 sequence (whole entry): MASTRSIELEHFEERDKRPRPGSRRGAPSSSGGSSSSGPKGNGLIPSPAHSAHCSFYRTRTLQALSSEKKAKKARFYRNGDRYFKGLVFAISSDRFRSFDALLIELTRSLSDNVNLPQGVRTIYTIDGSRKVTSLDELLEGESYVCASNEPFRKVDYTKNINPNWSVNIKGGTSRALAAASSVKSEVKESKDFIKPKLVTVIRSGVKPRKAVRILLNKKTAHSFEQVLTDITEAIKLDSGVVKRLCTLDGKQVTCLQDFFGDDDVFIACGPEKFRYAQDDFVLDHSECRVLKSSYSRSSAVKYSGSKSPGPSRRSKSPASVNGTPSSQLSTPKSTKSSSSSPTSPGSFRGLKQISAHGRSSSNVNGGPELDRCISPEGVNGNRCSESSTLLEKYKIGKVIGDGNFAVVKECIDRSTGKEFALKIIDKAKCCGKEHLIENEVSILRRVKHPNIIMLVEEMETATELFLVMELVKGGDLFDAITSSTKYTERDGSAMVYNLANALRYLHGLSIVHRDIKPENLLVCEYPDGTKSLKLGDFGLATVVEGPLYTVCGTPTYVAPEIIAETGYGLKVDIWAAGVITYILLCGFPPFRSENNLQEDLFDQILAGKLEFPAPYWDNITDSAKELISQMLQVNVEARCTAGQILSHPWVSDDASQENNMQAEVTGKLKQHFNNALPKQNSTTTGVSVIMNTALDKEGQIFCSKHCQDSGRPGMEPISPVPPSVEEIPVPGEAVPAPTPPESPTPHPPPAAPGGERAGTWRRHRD

[13] = target: T3, Serine/threonine-protein kinase DCLK2 (Homo sapiens); conditions: at 1 µM
[14] = target: MAP kinase-activated protein kinase 2 (Homo sapiens) (UniProt P49137); conditions: at 0.1 µM
[15] = target: MAP kinase-activated protein kinase 2 (Homo sapiens) (UniProt P49137); conditions: at 1 µM
[16] = target: MAP kinase-activated protein kinase 3 (Homo sapiens) (UniProt Q16644); conditions: at 0.1 µM
MAP kinase-activated protein kinase 3 (Homo sapiens), sequence (Q16644 whole entry, looked up): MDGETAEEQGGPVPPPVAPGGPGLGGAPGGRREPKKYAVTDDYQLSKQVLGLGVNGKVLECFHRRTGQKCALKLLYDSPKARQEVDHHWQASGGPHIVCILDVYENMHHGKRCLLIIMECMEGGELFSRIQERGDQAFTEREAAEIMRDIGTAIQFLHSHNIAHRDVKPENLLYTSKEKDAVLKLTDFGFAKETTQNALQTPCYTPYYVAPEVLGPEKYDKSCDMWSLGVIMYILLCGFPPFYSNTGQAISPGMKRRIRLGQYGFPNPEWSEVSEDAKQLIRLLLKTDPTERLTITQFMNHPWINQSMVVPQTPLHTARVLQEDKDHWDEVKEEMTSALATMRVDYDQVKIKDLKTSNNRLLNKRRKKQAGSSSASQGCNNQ

[17] = target: MAP kinase-activated protein kinase 3 (Homo sapiens) (UniProt Q16644); conditions: at 1 µM
[18] = target: Serine/threonine-protein kinase MARK1 (Homo sapiens) (UniProt Q9P0L2); conditions: at 0.1 µM
Serine/threonine-protein kinase MARK1 (Homo sapiens), sequence (Q9P0L2 whole entry, looked up): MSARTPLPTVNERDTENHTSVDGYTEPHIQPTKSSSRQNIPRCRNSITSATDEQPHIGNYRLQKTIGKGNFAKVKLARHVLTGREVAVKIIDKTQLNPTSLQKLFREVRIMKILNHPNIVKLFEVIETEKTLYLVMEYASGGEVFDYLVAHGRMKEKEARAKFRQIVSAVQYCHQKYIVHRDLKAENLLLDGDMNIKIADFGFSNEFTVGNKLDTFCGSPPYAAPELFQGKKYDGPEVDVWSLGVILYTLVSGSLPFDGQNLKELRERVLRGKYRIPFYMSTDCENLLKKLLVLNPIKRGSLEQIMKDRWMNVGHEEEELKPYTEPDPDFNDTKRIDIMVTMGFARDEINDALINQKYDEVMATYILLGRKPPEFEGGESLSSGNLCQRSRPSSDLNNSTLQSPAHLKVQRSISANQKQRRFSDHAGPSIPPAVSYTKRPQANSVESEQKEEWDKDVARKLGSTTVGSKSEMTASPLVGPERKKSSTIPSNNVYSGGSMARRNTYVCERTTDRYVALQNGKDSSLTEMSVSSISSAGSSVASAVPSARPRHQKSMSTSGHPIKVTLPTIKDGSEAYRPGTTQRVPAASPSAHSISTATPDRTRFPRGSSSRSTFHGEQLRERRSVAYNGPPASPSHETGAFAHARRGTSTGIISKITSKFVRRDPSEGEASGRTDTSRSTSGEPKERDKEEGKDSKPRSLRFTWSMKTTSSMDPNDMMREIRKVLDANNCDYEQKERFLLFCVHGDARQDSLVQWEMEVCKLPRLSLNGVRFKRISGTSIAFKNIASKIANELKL

[19] = target: Serine/threonine-protein kinase MARK1 (Homo sapiens) (UniProt Q9P0L2); conditions: at 1 µM
[20] = target: MAP/microtubule affinity-regulating kinase 3 (Homo sapiens) (UniProt P27448); conditions: at 0.1 µM;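 note: mean percent inhibition of MARK3 kinase activity, measured within the GSK PKIS screening panel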
MAP/microtubule affinity-regulating kinase 3 (Homo sapiens), sequence (P27448 whole entry, looked up): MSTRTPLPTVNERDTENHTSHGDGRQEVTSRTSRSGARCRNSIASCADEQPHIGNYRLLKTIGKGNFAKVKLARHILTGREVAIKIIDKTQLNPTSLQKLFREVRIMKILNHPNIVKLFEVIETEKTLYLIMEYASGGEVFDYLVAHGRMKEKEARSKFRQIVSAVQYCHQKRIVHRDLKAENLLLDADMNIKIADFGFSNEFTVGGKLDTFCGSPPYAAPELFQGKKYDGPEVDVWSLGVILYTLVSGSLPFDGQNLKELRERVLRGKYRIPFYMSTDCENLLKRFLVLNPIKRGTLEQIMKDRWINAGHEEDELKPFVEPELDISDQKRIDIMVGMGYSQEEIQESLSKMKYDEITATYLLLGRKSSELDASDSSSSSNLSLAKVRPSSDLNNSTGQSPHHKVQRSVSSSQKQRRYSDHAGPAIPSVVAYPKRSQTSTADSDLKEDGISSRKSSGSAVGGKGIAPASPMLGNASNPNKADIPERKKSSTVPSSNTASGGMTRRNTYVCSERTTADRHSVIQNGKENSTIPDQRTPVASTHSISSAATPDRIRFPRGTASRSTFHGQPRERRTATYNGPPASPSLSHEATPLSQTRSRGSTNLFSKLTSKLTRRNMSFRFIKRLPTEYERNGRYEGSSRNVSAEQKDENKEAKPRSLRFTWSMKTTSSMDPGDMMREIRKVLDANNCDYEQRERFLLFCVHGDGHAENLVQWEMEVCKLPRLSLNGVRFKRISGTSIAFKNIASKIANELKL

Calcium/calmodulin-dependent protein kinase type II subunit delta (Homo sapiens), sequence (Q13557 whole entry): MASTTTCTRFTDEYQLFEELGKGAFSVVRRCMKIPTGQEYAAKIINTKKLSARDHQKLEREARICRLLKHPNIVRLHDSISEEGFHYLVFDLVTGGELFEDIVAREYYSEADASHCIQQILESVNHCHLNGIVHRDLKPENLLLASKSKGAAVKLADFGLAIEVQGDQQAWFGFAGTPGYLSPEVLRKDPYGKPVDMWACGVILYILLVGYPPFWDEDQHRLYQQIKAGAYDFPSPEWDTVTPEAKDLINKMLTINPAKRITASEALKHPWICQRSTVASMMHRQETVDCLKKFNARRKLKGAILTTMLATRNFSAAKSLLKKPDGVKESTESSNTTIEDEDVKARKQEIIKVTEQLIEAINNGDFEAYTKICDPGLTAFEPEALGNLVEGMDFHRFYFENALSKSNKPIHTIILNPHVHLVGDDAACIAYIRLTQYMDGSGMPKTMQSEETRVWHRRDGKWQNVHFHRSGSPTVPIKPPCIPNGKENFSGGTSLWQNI
Calcium/calmodulin-dependent protein kinase type II subunit alpha (Homo sapiens), sequence (Q9UQM7 whole entry): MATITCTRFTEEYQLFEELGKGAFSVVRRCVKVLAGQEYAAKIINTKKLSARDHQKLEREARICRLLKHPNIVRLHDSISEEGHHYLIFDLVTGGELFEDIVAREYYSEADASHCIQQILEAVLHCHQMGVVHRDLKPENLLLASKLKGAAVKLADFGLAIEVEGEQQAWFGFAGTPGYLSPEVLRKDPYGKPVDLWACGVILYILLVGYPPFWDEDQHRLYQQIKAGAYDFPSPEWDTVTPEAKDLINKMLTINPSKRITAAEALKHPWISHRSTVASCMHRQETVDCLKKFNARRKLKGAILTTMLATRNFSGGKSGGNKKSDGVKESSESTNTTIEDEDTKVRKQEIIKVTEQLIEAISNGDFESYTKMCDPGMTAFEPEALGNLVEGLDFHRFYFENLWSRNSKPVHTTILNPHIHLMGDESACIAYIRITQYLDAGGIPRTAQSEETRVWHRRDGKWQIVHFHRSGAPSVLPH

SMILES	inhibition [1]	inhibition [2]	inhibition [3]	inhibition [4]	inhibition [5]	inhibition [6]	inhibition [7]	inhibition [8]	inhibition [9]	inhibition [10]	inhibition [11]	inhibition [12]	inhibition [13]	inhibition [14]	inhibition [15]	inhibition [16]	inhibition [17]	inhibition [18]	inhibition [19]	inhibition [20]
CNC(=O)c1cncc(/C=C/c2ccccc2Cl)c1	1.63%	-0.13%	-0.98%	-3.66%	-4.17%	1.43%	3.35%	-0.6%	1.77%	2.15%	1.77%	0.59%	-3.35%	0.55%	1.05%	0.66%	-0.89%	1.46%	5.24%	1.01%
COc1cc(/C=N/Nc2ncnc3[nH]ncc23)ccc1O	5.41%	2.57%	11.4%	-0.14%	-0.84%	26.1%	66.1%	4.23%	23.8%	4.22%	4.2%	1.49%	1.35%	2.01%	2.3%	2.87%	4%	7.13%	35.7%	7.13%
COc1cc(N2CCN(C(C)C)CC2)ccc1Nc1nc(Nc2ccc(F)cc2C(N)=O)c2cc[nH]c2n1	53.3%	29%	75.1%	4.5%	29.3%	3.09%	27.8%	49.6%	79.1%	5.07%	46%	-0.62%	8.47%	0.94%	5.03%	3.04%	7.11%	7.7%	47.7%	12.3%
Clc1ccc(-c2nn3ncccc3c2-c2ccnc(Nc3ccccc3)n2)cc1	0.86%	1.7%	1.08%	4.89%	-0.99%	-0.54%	-0.93%	0.52%	1.08%	0.42%	-0.24%	1.9%	6.65%	0.42%	-0.09%	22.4%	32.1%	1.31%	0.37%	-2.23%
CCn1c(-c2nonc2N)nc2cnc(Oc3cccc(NC(=O)c4ccc(N(C)C)cc4)c3)cc21	5.87%	1.23%	17.3%	0.01%	1.14%	0.31%	5.78%	1.31%	8.31%	1.42%	0.59%	0.41%	0.72%	1.12%	0.16%	2.53%	2.85%	2.53%	10.8%	2.76%
